Source: PubChem BioAssay (NCATS)
Results filed as inconclusive are left out. Unless noted, calls follow the shape of the dose curve; as a rule, active = well fitted curve in either direction with a large enough effect (not every such curve was filed as active); inconclusive = small, poorly fitted or top-dose-only effect, or another doubt; inactive = flat fitted curve, though single readings scatter.

Legend:
[1] = AP1 Signaling Pathway (AID 357); details: ME-180 AP-1-bla reporter, EGF-induced, beta-lactamase ratio, 5 h; at 17.2 µM (top of the series) unless noted;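 also: ME-180 reporter cells stimulated with EGF at its EC50 level; % is scaled to controls: 0 for no effect and ±100 for the full control effect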
Summary of the method: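 Read-out was the 460nm/530nm emission ratio (excitation 405nm) after CCF4 loading for 2.5 hours at room temperature. Cells carried an AP-1-driven beta-lactamase reporter, were stimulated with EC50 EGF plus compound for 5 hours, and AC50 values came from titrations.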

[2] = NFAT Signaling Pathway (AID 444); details: Jurkat NFAT-bla M1, carbachol, beta-lactamase ratio, 5 h; at 17.2 µM (top of the series) unless noted;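 also: carbachol stimulus at about its EC50 of 1 µM final; % is scaled to controls: 0 for no effect and ±100 for the full control effect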
Summary of the method: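 Jurkat cells with NFAT-driven β-lactamase reporter and co-expressed M1 receptor, stimulated with carbachol (final 1 uM, ~EC50), compound titration, 5 h at 37 °C. CCF4 loaded 1 h at RT; 460/530 nm ratio gave %activity and AC50.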

[3] = Stat Signaling Pathway (AID 446); details: ME-180 (cervical carcinoma) SIE beta-lactamase reporter, IL-6 stimulated, 5 h; at 17.2 µM (top of the series) unless noted;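 also: ME-180 cervical cancer cells given 40 pM IL-6 alongside compound; SIE-controlled beta-lactamase reporter measured as 460/530 nm FRET emission ratio; % is scaled to controls: 0 for no effect and ±100 for the full control effect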
Summary of the method: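 Overnight-plated ME-180 cells bearing a STAT Inducible Element beta-lactamase reporter; 5 h co-exposure to compound and 40 pM IL-6; values normalized to 300 pM IL-6 and 125 nM JAK inhibitor controls.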

[4] = biological target: Glucocorticoid receptor (Homo sapiens) (UniProt P04150); assay: GR-GFP Redistribution (AID 450;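 active = compounds whose dose series gives a full or clear partial fitted curve of increased nuclear translocation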; also: potency is read from the fitted curve at half-maximal effect)
Chain of Glucocorticoid receptor (Homo sapiens) (P04150 whole entry, looked up): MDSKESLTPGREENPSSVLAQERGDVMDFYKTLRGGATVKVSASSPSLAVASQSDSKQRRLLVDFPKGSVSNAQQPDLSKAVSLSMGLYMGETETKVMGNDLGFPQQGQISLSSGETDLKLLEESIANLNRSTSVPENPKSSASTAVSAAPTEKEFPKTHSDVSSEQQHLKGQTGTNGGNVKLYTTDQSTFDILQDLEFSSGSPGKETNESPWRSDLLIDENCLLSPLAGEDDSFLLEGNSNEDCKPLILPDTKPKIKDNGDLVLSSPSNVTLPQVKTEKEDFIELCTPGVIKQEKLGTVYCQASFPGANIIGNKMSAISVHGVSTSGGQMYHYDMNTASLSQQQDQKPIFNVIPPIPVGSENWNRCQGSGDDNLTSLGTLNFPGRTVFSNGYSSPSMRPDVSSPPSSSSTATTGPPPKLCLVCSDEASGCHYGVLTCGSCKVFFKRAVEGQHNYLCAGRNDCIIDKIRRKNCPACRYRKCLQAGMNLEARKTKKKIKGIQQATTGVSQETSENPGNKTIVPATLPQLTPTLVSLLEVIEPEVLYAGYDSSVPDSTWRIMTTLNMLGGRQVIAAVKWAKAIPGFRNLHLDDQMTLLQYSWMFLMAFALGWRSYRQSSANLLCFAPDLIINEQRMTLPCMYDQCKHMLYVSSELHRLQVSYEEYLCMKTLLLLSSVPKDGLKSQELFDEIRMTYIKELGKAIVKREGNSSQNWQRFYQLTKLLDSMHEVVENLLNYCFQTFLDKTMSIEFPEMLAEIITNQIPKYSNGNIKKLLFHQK

COc1ccc(N2C(=O)CN=C2Nc2nc(C)cc(C)n2)cc1
inactive: activity change, negative = inhibition [1] 8.39% | activity change, negative = inhibition [2] -10% | activity, negative = inhibition [3] 4.62% | Potency [4] > 20.6 µM

C=CCNc1nc(C2(C)CC3(CC(C)(C)OC3=O)C(=O)O2)cs1 (configuration not stated)
inactive: activity change, negative = inhibition [1] -3.51% | activity change, negative = inhibition [2] -7.31% | activity, negative = inhibition [3] -18.1% | Potency [4] > 20.6 µM

COC(=O)c1ccc(=O)n(Cc2ccco2)c1
inactive: activity change, negative = inhibition [1] 4.81% | activity change, negative = inhibition [2] -1.77% | activity, negative = inhibition [3] -2.94% | Potency [4] > 20.6 µM

CC(C)CC(C(=O)O)C(C)CC(=O)Nc1ccn(-c2ccccc2)n1 (configuration not stated)
inactive: activity change, negative = inhibition [1] -9.05% | activity change, negative = inhibition [2] 6.76% | activity, negative = inhibition [3] 7.28% | Potency [4] > 20.6 µM

Cc1nc2c(c(N3CCOCC3)n1)OCC(=O)N2
inactive: activity change, negative = inhibition [1] 6.3% | activity change, negative = inhibition [2] -1.47% | activity, negative = inhibition [3] 6.75% | Potency [4] > 20.6 µM

CC(=O)Nc1ccc(S(=O)(=O)Nc2nc3n(n2)C(c2ccccc2)CC(=O)N3)cc1 (configuration not stated)
inactive: activity change, negative = inhibition [1] 4.99% | activity change, negative = inhibition [2] 2.5% | activity, negative = inhibition [3] 1.09% | Potency [4] > 20.6 µM

COc1ccccc1C1/C(=C(/O)c2ccc(C)cc2)C(=O)C(=O)N1Cc1ccco1 (configuration not stated)
inactive: activity change, negative = inhibition [1] 12.8% | activity change, negative = inhibition [2] 15.4% | activity, negative = inhibition [3] -15.4% | Potency [4] > 20.6 µM

CC1(C)Cc2c(oc3ncn4ncnc4c23)CO1
inactive: activity change, negative = inhibition [1] -9.2% | activity change, negative = inhibition [2] -1.16% | activity, negative = inhibition [3] 7.25% | Potency [4] > 20.6 µM

COc1cccc(N2C(=O)C(O)=C(C(C)=O)C2c2ccc(OC)c(OC)c2)c1 (configuration not stated)
inactive: activity change, negative = inhibition [1] -12.6% | activity change, negative = inhibition [2] 9.05% | activity, negative = inhibition [3] 0.326% | Potency [4] > 20.6 µM

CCCCn1c(C)cc2cc(O)ccc21
inactive: activity change, negative = inhibition [1] -15.1% | activity change, negative = inhibition [2] -5.83% | activity, negative = inhibition [3] -8.99% | Potency [4] > 20.6 µM

CCCCOc1ccc(CN(C)c2ncnc(N)n2)cc1
inactive: activity change, negative = inhibition [1] -9.35% | activity change, negative = inhibition [2] -11.6% | activity, negative = inhibition [3] 8.02% | Potency [4] > 20.6 µM

CN1CCN(C(=O)CSc2nc(-c3ccncc3)ccc2C#N)CC1
inactive: activity change, negative = inhibition [1] 2.77% | activity change, negative = inhibition [2] -14.8% | activity, negative = inhibition [3] 1.66% | Potency [4] > 20.6 µM

N#CC1=C(C=Nc2ccccc2O)CCC1
inactive: activity change, negative = inhibition [1] 12.3% | activity change, negative = inhibition [2] 8.46% | activity, negative = inhibition [3] -1.34% | Potency [4] > 20.6 µM

C/C(NC(=O)c1cccs1)=C1\C(=O)C[C@@H]2[C@H]1C2(C)C
inactive: activity change, negative = inhibition [1] -9.31% | activity change, negative = inhibition [2] -25.4% | activity, negative = inhibition [3] -12.2% | Potency [4] > 20.6 µM

CC(NC(=O)c1ccc(=O)oc1)c1ccccc1 (configuration not stated)
inactive: activity change, negative = inhibition [1] 8.92% | activity change, negative = inhibition [2] 0.391% | activity, negative = inhibition [3] 6.96% | Potency [4] > 20.6 µM

CC/C(=N\O)c1ccc(OC)c(OC)c1
inactive: activity change, negative = inhibition [1] 4.83% | activity change, negative = inhibition [2] 2.19% | activity, negative = inhibition [3] 3.07% | Potency [4] > 20.6 µM

O=C(O)c1ccc(COc2c(F)c(F)c(F)c(F)c2F)o1
inactive: activity change, negative = inhibition [1] 4.64% | activity change, negative = inhibition [2] -0.748% | activity, negative = inhibition [3] -10.8% | Potency [4] > 20.6 µM

CCSc1nc(N)c2c3c(sc2n1)CCC3
inactive: activity change, negative = inhibition [1] -12.5% | activity change, negative = inhibition [2] -2.96% | activity, negative = inhibition [3] -3.03% | Potency [4] > 20.6 µM

CN1C(=O)N(c2ccccc2)C(Nc2nncs2)C1(C)C (configuration not stated)
inactive: activity change, negative = inhibition [1] 2.23% | activity change, negative = inhibition [2] -8.24% | activity, negative = inhibition [3] -1.47% | Potency [4] > 20.6 µM

COCCCn1c2nc3ccccc3nc2c2c(=O)n(-c3ccccc3OC)c(C)nc21
inactive: activity change, negative = inhibition [1] -7.38% | activity change, negative = inhibition [2] -8.29% | activity, negative = inhibition [3] 5.28% | Potency [4] > 20.6 µM

N#Cc1nc(-c2cccs2)oc1NCCN1CCOCC1
inactive: activity change, negative = inhibition [1] -3.9% | activity change, negative = inhibition [2] -7.03% | activity, negative = inhibition [3] 5.17% | Potency [4] > 20.6 µM

CC(C)(C)NCC(=O)c1c[nH]c2ccccc12
inactive: activity change, negative = inhibition [1] 9.26% | activity change, negative = inhibition [2] -0.153% | activity, negative = inhibition [3] 14.8% | Potency [4] > 20.6 µM

Cc1nc(SCC(N)=O)[nH]c(=O)c1Cc1ccc(OC(C)C)cc1
inactive: activity change, negative = inhibition [1] 12% | activity change, negative = inhibition [2] 1.93% | activity, negative = inhibition [3] 8.12% | Potency [4] > 20.6 µM

Cn1c(=O)c2c(nc(NCc3ccc4c(c3)OCO4)n2Cc2ccccc2)n(C)c1=O
inactive: activity change, negative = inhibition [1] -13.1% | activity change, negative = inhibition [2] 6.4% | activity, negative = inhibition [3] -25% | Potency [4] > 20.6 µM

CCN(CC)S(=O)(=O)c1cccc2c(N(C)C)cccc12
inactive: activity change, negative = inhibition [1] -13.4% | activity change, negative = inhibition [2] -17.2% | activity, negative = inhibition [3] 19% | Potency [4] > 20.6 µM

O=C(NCCCn1ccnc1)c1cccnc1
inactive: activity change, negative = inhibition [1] 14.4% | activity change, negative = inhibition [2] -7.91% | activity, negative = inhibition [3] 6.38% | Potency [4] > 20.6 µM

CCOC(=O)c1ccc(NCC(O)COc2ccccc2)cc1 (configuration not stated)
inactive: activity change, negative = inhibition [1] -4.75% | activity change, negative = inhibition [2] -1.02% | activity, negative = inhibition [3] -4.83% | Potency [4] > 20.6 µM

CC(C)Nc1nc(NC(C)C)nc(N(C)n2cnnc2)n1
inactive: activity change, negative = inhibition [1] 9.58% | activity change, negative = inhibition [2] -6.19% | activity, negative = inhibition [3] 4.66% | Potency [4] > 20.6 µM
